Assay results published in PubChem BioAssay AID624134 (Broad Institute, 2012).
Screen size: about 1,600 compounds; about 1,100 (69%) were called active. The set was probably picked from earlier hits. Only a sample is shown. Results with a measured potency or affinity are listed apart. Records with an inconclusive call do not appear.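 How the source made its calls: active means signal drop with fitted half-maximal concentration no higher than twice the top valid tested concentration; inconclusive means flat curve with 30 to 70% signal loss, or poor fit; inactive means the rest, including signal rises and flat curves within 30%.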

test: HepG2 cell cytotoxicity, dose response, cytotoxicity control for Shn3 inhibitor project, CellTiter-Glo, cherry-picked (AID 624134); conditions: HepG2 viability, CellTiter-Glo ATP luminescence, 48 h; series mostly up to 35 µM

Row | Compound | outcome
1 | CCCCC[C@H]1CN(Cc2ccc(OC)cc2)C(=O)[C@@H]1CC(=O)NCc1ccccc1 | inactive
2 | Cc1ccc(CS(=O)(=O)c2ncc(Cl)c(C(=O)Nc3nnc(C)s3)n2)cc1 | inactive
3 | CSc1nnc(NC(=O)c2nc(S(=O)(=O)Cc3ccccc3F)ncc2Cl)s1 | inactive
4 | CCn1c(=O)c(C(=O)Nc2nc3ccccc3[nH]2)c(O)c2ccccc21 | inactive
5 | CCOC(=O)Cn1c(=O)c(-c2cc(Br)ccc2N)nc2ccccc21 | inactive
6 | CCOC(=O)Cn1c(S(=O)(=O)Cc2ccccc2Cl)nc(-c2ccccc2)c1-c1ccccc1 | inactive
7 | CCOC(=O)c1c(C)[nH]c(C)c1C(=O)CSc1nc2ccccc2c(=O)n1-c1ccc(CC)cc1 | inactive
8 | CCOC(=O)c1cccc(NC2c3ccccc3C(=O)N2Cc2ccco2)c1 (stereo not given) | inactive
9 | CSc1nnc(-c2ccco2)n1-c1ccccc1 | inactive
10 | CCC(C)c1ccc(S(=O)(=O)N2CCN(C(=O)c3ccc(Cl)c(S(=O)(=O)N4CCOCC4)c3)CC2)cc1 (stereo not given) | inactive
11 | CCCCCCC#Cc1ccc2c(c1)COc1c3ccccc3nn1-2 | inactive
12 | O=C(O)C1(Nc2ccccc2Cl)CCCC1 | inactive
13 | Cc1ccn2cc(-c3ccc(O)c(O)c3)nc2c1 | inactive
14 | Cc1ccc(-c2cn3cc(C)ccc3n2)cc1 | inactive
15 | COC(=O)C12OCC34C(CC5C(C)=C(O)C(=O)CC5(C)C3C(O)C1O)OC(=O)C(OC(=O)C=C(C)C)C24 (stereo not given) | inactive
16 | O=C(NCCCn1ccnc1)C(=O)NCC1OCCCN1S(=O)(=O)c1ccccc1 (stereo not given) | inactive
17 | CC(C)c1c(O)c2c(n(-c3ccccc3)c1=O)CCCC2 | inactive
18 | Cc1ccc(NC(=O)c2cc3ccccc3oc2=O)cc1S(=O)(=O)N(C)C | inactive
19 | O=C1CCc2cccc(O)c2N1 | inactive
20 | Cc1ccc(Cn2ccc(NC(=O)c3nn(C)cc3[N+](=O)[O-])n2)cc1 | inactive
21 | Cc1ccc(C(=O)Nc2cnc3ccccc3c2)cc1 | inactive
22 | COC(=O)c1ccccc1NC(=S)N(Cc1ccc2c(c1)OCO2)Cc1cc2cc(OC)ccc2[nH]c1=O | inactive
23 | CC(C)c1nnc(NC(=O)c2nc(S(=O)(=O)Cc3ccc(F)cc3)ncc2Cl)s1 | inactive
24 | COCc1nn2c(N)c(C#N)cnc2c1-c1ccccc1 | inactive

Row | Compound | outcome
25 | C=CCOc1nc2c(c(=O)n(C)c(=O)n2C)n1Cc1ccc(Cl)cc1 | inactive
26 | COc1ccc(CCNC(=O)CCC(=O)N2CCOc3ccc(Cl)cc32)cc1OC | inactive
27 | CCOC(=O)N1CCN(CC(c2ccccc2)c2ccccc2)CC1 | inactive
28 | COc1ccccc1NC(=O)Cn1cc(C(=O)C2CC2)c2ccccc21 | inactive
29 | CCC(CC)CN1C(N(C)C)=NC[C@@H]1CC(C)C | inactive
30 | CCOC(=O)C1CCCN(S(=O)(=O)c2ccc(S(=O)(=O)N3CCCC3)cc2)C1 (stereo not given) | inactive
31 | CN(CC(=O)NCc1ccc2c(c1)OCO2)S(=O)(=O)c1ccc(Br)s1 | inactive
32 | Cc1cccc(CCN2C(N(C)C)=NC[C@@H]2CC(C)C)c1 | inactive
33 | O=C1C=C(N2CCOCC2)c2ccccc2C1=O | inactive
34 | COc1cc(OC)c(OC)cc1/C=C1\CC(C)C/C(=C\c2cc(OC)c(OC)cc2OC)C1=O (stereo not given) | inactive
35 | Cc1ccc(C)c(S(=O)(=O)Nc2ccc(-n3cnnn3)cc2)c1 | inactive
36 | CC1(Cc2ccc(OC(F)(F)F)cc2)C(=O)Nc2c(Cl)ccc(Cl)c21 (stereo not given) | inactive
37 | Cc1nn(Cc2c(Cl)cccc2Cl)c(C)c1NC(=O)c1cn(-c2ccccc2)nc1-c1ccccc1 | inactive
38 | Cc1nn(Cc2noc(C(=O)NC3CCC(C)CC3)n2)c(C)c1Br (stereo not given) | inactive
39 | CCOC(=O)CC1CCCCN1C(=O)c1cc(COc2cccc3cnccc23)on1 (stereo not given) | inactive
40 | CCCOc1ccc2oc(=O)c3c(c2c1)CCCN3C(=O)CN1CCN(c2ncccn2)CC1 | inactive
41 | OC(c1ccccc1)C(O)C(c1ccccc1)N1CCCCC1 (stereo not given) | inactive
42 | OCCCNc1cc(-c2ccnc(Nc3cccc(Cl)c3)n2)ccn1 | inactive
43 | OCCCNc1nccc(-c2cc(Nc3cccc(Cl)c3)ncn2)n1 | inactive
44 | COc1ccc(OC)c(C(c2nnnn2Cc2ccccc2)N2CCN(C3CCCCC3)CC2)c1 (stereo not given) | inactive
45 | O=S(=O)(c1ccc(Cl)cc1)n1ccc2cccnc21 | inactive
46 | Cc1sc2ncnc(N3CCN(S(=O)(=O)c4ccccc4)CC3)c2c1C | inactive
47 | O=C(CN1C(=O)C2CCCCC2C1=O)NC1CCCc2ccccc21 (stereo not given) | inactive
48 | CCc1ccc(-n2c(O)c(C=NCCN(CC)CC)c(=O)[nH]c2=O)cc1 | inactive

Row | Compound | outcome
49 | CC(C)c1nnc(NC(=O)c2nc(S(=O)(=O)Cc3ccccc3)ncc2Cl)s1 | inactive
50 | O=C1CC(c2ccccc2)CC(O)=C1C=Nc1cccc(Cl)c1 (stereo not given) | inactive
51 | CC(=O)N1CCN(C(=O)CCc2cc(C(C)(C)C)c(O)c(C(C)(C)C)c2)CC1 | inactive
52 | COC(=O)[C@@]12CCCCN1[C@H](c1ccc(SC3CCCCC3)c(OC)c1)[C@@H]1C(=O)N(C)C(=O)[C@@H]12 | inactive
53 | CCSc1nnc(NC(=O)c2nc(S(=O)(=O)Cc3ccc(F)cc3)ncc2Cl)s1 | inactive
54 | CSc1nnc(NC(=O)c2nc(S(=O)(=O)Cc3cccc(C)c3)ncc2Cl)s1 | inactive
55 | Cc1ccc(CS(=O)(=O)c2ncc(Cl)c(C(=O)Nc3nnc(C(C)C)s3)n2)cc1 | inactive
56 | CC(C)(C)[C@@H]1COC(=O)[C@@H](NC(=O)OCC2c3ccccc3-c3ccccc32)C/C=C\C[C@@H](CC(=O)NCCO)C(=O)N1 | inactive
57 | C[C@H]1COC(=O)[C@H](NC(=O)OCC2c3ccccc3-c3ccccc32)C/C=C\C[C@H](CC(=O)N(CCO)Cc2ccccc2)C(=O)N1 | inactive
58 | O=C(CN1C(=O)c2ccccc2S1(=O)=O)c1ccc2c(c1)OCCCO2 | inactive
59 | COC(=O)[C@@]12CCCN1[C@H](c1ccc(-c3ccc(OC)cc3)cc1)[C@@H]1C(=O)N(C)C(=O)[C@@H]12 | inactive
60 | O=C1/C(=C/c2ccccn2)SC(=S)N1Nc1ncc(C(F)(F)F)cc1Cl | inactive
61 | COc1cc(NC(=O)COc2cccc3c2OC(C)(C)C3)cc(OC)c1OC | inactive
62 | CCOC(=O)c1c(C)[nH]c(C(=O)COC(=O)[C@H](C)N2C(=O)C3CCCCC3C2=O)c1C (stereo not given in full) | inactive
63 | CCOc1ccc(NS(=O)(=O)c2cc(C(=O)NCCN3CCOCC3)ccc2C)cc1 | inactive
64 | Cc1c(C(=O)N(Cc2cccc(Br)c2)C2CCS(=O)(=O)C2)oc2ccccc12 (stereo not given) | inactive
65 | CC1CCN(C(=O)c2ccc(N3C(=O)C4CCC(C)CC4C3=O)cc2)CC1 (stereo not given) | inactive
66 | Cc1c(CCOC(=O)CC23CC4CC(CC(C4)C2)C3)sc[n+]1CC(=O)c1ccc(Br)cc1 | inactive
67 | COc1ccccc1-n1cc([C@@H]2C[C@H]3CN(c4ccccc4)C(=O)[C@]34CCCN24)cn1 | inactive
68 | O=C(NNc1ccccc1)C(=O)NNS(=O)(=O)c1ccc(CCCl)cc1 | inactive
69 | O=C(CN1C(=O)c2ccccc2S1(=O)=O)c1ccc(Cl)cc1Cl | inactive
70 | NC(=O)NC(CC(=O)NCCc1ccccn1)c1ccccc1Cl (stereo not given) | inactive
71 | CC1(C)CC(=O)c2c(nc(SCC(=O)Nc3nsc(-c4ccccc4)n3)c(C#N)c2-c2ccccc2)C1 | inactive
72 | CNS(=O)(=O)c1cccc(C(=O)OCc2cc(C(C)=O)ccc2OC)c1 | inactive

Row | Compound | outcome
73 | CCN1C(=O)[C@H]2[C@@H](c3ccc(-c4ccc(OC)cc4)cc3)N3CCC[C@@]3(C(=O)OC)[C@H]2C1=O | inactive
74 | Cc1ccc(S(=O)(=O)CCC(=O)OCC(=O)Nc2cc(S(=O)(=O)N3CCOCC3)ccc2C)cc1 | inactive
75 | CNC(=O)c1nnsc1S(=O)c1ccc(Cl)cc1 (stereo not given) | inactive
76 | COCCn1c(SCC(=O)/C=C2\N(C)c3ccccc3C2(C)C)nnc1-c1ccncc1 | inactive
77 | O=C1NCCOC(=O)[C@@H](Cc2ccc(F)cc2)CC/C=C/C[C@@H]1CC(=O)N(CCO)Cc1ccccc1 | inactive
78 | Cc1cc(=O)oc2c3c(cc(OCC(=O)Nc4ccc(CCO)cc4)c12)OC(C)(C)CC3 | inactive
79 | COc1c(CC=C(C)C)cc(C2CC(=O)c3c(O)cc(O)cc3O2)cc1CC=C(C)C (stereo not given) | inactive
80 | O=C(Nc1cc(F)ccc1F)N1CCN(c2ccnc3cc(Cl)ccc23)CC1 | inactive
81 | COc1ccccc1-n1ccnc(SCC(=O)NCc2ccccc2Cl)c1=O | inactive
82 | Cc1ccc(S(=O)(=O)NCCc2cc3ccc(C)cc3[nH]c2=O)cc1 | inactive
83 | CC[C@H](C)C(=O)O[C@H]1C[C@@H](C)C=C2C=C[C@H](C)[C@H](CC[C@@H]3C[C@@H](O)CC(=O)O3)[C@H]21 | inactive
84 | COc1ccc(S(=O)(=O)N2CCN(c3cc(-c4ccccc4)nc4ncnn34)CC2)cc1 | inactive
85 | O=C(CSc1ccccn1)Nc1nonc1[N+](=O)[O-] | inactive
86 | C=CCC[C@H](Cc1ccc(F)cc1)C(=O)OC[C@H](Cc1c[nH]c2ccccc12)NC(=O)[C@H](CC=C)CC(=O)N(CCO)Cc1ccccc1 | inactive
87 | C=CC[C@H](CC(=O)N(CCO)Cc1ccccc1)C(=O)NC[C@H](OC(=O)[C@@H](CC=C)Cc1ccc(F)cc1)c1ccccc1 | inactive
88 | C=CCOc1nc2c(c(=O)n(C)c(=O)n2C)n1Cc1ccc(Cl)cc1Cl | inactive
89 | O=C(COC(=O)/C=C/c1ccc(OC(F)F)cc1)Nc1ccc2[nH]c(=O)[nH]c2c1 | inactive
90 | C[C@]12CC[C@H](O)CC1=CCC1C2CC[C@@]2(C)C1CCC21OCCO1 (stereo not given in full) | inactive
91 | Cc1csc(=O)n1CC(=O)OCC(=O)c1c(N)n(C)c(=O)n(C)c1=O | inactive
92 | CS(=O)(=O)c1nc(-c2ccc(Br)cc2)cc(-c2ccccc2)c1C#N | inactive
93 | Cc1ccc2c(c1)c(C1=c3ccccc3=NC1=O)c(O)n2C | inactive
94 | CCCCN1CC(COCc2ccccc2)Oc2cccc(Oc3ccc(C)cc3)c2S1(=O)=O (stereo not given) | inactive
95 | COc1ccc2c(c1OC)C(=O)N1c3ccccc3C(=O)N(c3ccccc3F)C21 (stereo not given) | inactive
